In PubChem BioAssay AID1159580 (chemical genetic matrix, 2015):
“And” between values parts separate entries of the source, which are not always exact repeats. Identical values can stand only once. The whole screen tested about 5,500 compounds, of which about 2,000 (36%) were called active. Inconclusive results (about 18%) are left out. Cut-off read from the data, not from the text of the source: active = normalized growth mostly below about 0.91 (no sharp cut-off); inconclusive = no clear call, values can overlap the other calls; inactive = mostly above about 0.92. This is one part of the list.

Experiment: chemical genetic growth profiling, strain panel (AID 1159580);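 note: tested at 20 µM; growth read once vehicle control cultures reached saturation at 30 °C; 1 = growth at the plate median or of vehicle wells; lower values mean less growth of the strain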
Conditions: S. cerevisiae deletion strains, growth OD

Measured: normalized growth

COc1ccc2c(=O)c(-c3cc4c(cc3OC)OCO4)coc2c1
inactive: locus YAL021C, strain ccr4, hits give low values 1 | locus YAL026C, strain drs2, hits give low values 1.01 | locus YAL030W, strain snc1, hits give low values 1 | locus YBL061C, strain skt5, hits give low values 1.01 | locus YBR009C, strain hhf1, hits give low values 1 | locus YBR021W, strain FUR4, hits give low values 0.907 | locus YBR023C, strain chs3, hits give low values 1.01 | locus YBR171W, strain sec66, hits give low values 1.01 | locus YBR229C, strain ROT2, hits give low values 1 | locus YBR231C, strain swc5, hits give low values 1.01 | locus YBR279W, strain paf1, hits give low values 1.02 | locus YCL011C, strain gbp2, hits give low values 1.01 | locus YCL016C, strain dcc1, hits give low values 1.01 | locus YCL029C, strain bik1, hits give low values 1 | locus YCL061C, strain MRC1, hits give low values 1.01 | locus YCL069W, strain vba3, hits give low values 1 | locus YCR088W, strain abp1, hits give low values 1.01 | locus YDL005C, strain med2, hits give low values 1.01 | locus YDL035C, strain GPR1, hits give low values 1 | locus YDL040C, strain nat1, hits give low values 1.01 | locus YDL074C, strain BRE1, hits give low values 1.04 | locus YDL101C, strain DUN1, hits give low values 1.05 | locus YDL185W, strain tfp1, hits give low values 1.02 | locus YDL192W, strain arf1, hits give low values 1.01 | locus YDR001C, strain nth1, hits give low values 1.01 | locus YDR069C, strain doa4, hits give low values 1.02 | locus YDR101C, strain arx1, hits give low values 0.997 | locus YDR137W, strain rgp1, hits give low values 0.971 | locus YDR159W, strain sac3, hits give low values 1.03 | locus YDR162C, strain NBP2, hits give low values 1.03 | locus YDR195W, strain ref2 1.03 | locus YDR297W, strain sur2, hits give low values 1.01 | locus YDR318W, strain mcm21, hits give low values 1 | locus YDR334W, strain swr1, hits give low values 1.03 | locus YDR335W, strain msn5, hits give low values 1.01 | locus YDR388W, hits give low values 0.997 | locus YDR392W, strain spt3, hits give low values 1.02 | locus YDR502C, strain sam2, hits give low values 1.02 | locus YEL003W, strain gim4, hits give low values 1.01 | locus YEL037C, strain rad23, hits give low values 1.01 | locus YEL061C, strain CIN8 (second series), hits give low values 1.01 | locus YER015W, strain faa2, hits give low values 1.01 | locus YER016W, strain bim1, hits give low values 1.01 | locus YER110C, hits give low values 1.01 | locus YER111C, strain swi4, hits give low values 1.01 | locus YER155C, strain BEM2 (second series), hits give low values 1 | locus YER155C, strain BEM2, hits give low values 1 | locus YER167W, strain BCK2, hits give low values 1.02 | locus YFR010W, strain ubp6, hits give low values 1.02 | locus YGL078C, strain dbp3, hits give low values 1 | locus YGL086W, strain mad1, hits give low values 0.993 | locus YGL167C, strain pmr1, hits give low values 1.01 | locus YGL173C, strain kem1, hits give low values 1 | locus YGL227W, strain vid30, hits give low values 1.01 | locus YGL240W, strain doc1, hits give low values 1 | locus YGL248W, strain PDE1, hits give low values 1.02 | locus YGL253W, strain hxk2, hits give low values 1.01 | locus YGR135W, strain pre9, hits give low values 1 | locus YGR252W, strain gcn5, hits give low values 0.907 | locus YHR013C, strain ard1, hits give low values 1.03 | locus YHR027C, strain rpn1, hits give low values 1.02 | locus YHR030C, strain SLT2, hits give low values 0.98 | locus YHR079C, strain IRE1 (second series), hits give low values 1.03 | locus YHR079C, strain IRE1, hits give low values 0.982 | locus YHR094C, strain hxt1, hits give low values 1.02 | locus YHR129C, strain ARP1, hits give low values 1.03 | locus YHR142W, strain chs7, hits give low values 0.987 | locus YHR200W, strain rpn10, hits give low values 1.03 | locus YIL066C, strain RNR3, hits give low values 1.02 | locus YIL073C, strain SPO22, hits give low values 1.07 | locus YIL125W, strain kgd1, hits give low values 1 | locus YIR030C, strain dcg1, hits give low values 1.02 | locus YJL092W, strain hpr5, hits give low values 1.02 | locus YJL095W, strain BCK1 (second series), hits give low values 1.01 | locus YJL095W, strain BCK1, hits give low values 1.01 and 0.987 | locus YJL115W, strain asf1, hits give low values 1.02 | locus YJL129C, strain trk1, hits give low values 0.996 | locus YJL134W, strain LCB3, hits give low values 1.02 | locus YJL154C, strain vps35, hits give low values 1 | locus YJL164C, strain tpk1, hits give low values 1.02 | locus YJL166W, strain qcr8, hits give low values 1 | locus YJL168C, strain set2, hits give low values 1.02 | locus YJL187C, strain SWE1 (second series), hits give low values 1.03 | locus YJL187C, strain SWE1, hits give low values 1 | locus YJR066W, strain TOR1, hits give low values 0.927 | locus YKL009W, strain mrt4, hits give low values 0.952 | locus YKL068W, hits give low values 1.03 | locus YKL085W, strain MDH1 (second series), hits give low values 1.02 | locus YKL085W, strain MDH1, hits give low values 1.02 | locus YKL160W, strain elf1, hits give low values 1.01 | locus YKL190W, strain CNB1, hits give low values 1.04 | locus YKR001C, strain vps1, hits give low values 1.01 | locus YKR026C, strain gcn3, hits give low values 1.01 | locus YKR091W, strain srl3, hits give low values 1.01 | locus YLL001W, strain dnm1, hits give low values 1.01 | locus YLL026W, hits give low values 1.01 | locus YLL041C, strain sdh2, hits give low values 1.01 | locus YLR027C, strain aat2, hits give low values 1 | locus YLR039C, strain RIC1, hits give low values 1.13 | locus YLR058C, strain SHM2, hits give low values 1.02 | locus YLR102C, strain apc9, hits give low values 1.01 | locus YLR113W, strain HOG1, hits give low values 1.01 | locus YLR221C, strain rsa3, hits give low values 1 | locus YLR258W, strain gsy2, hits give low values 1 | locus YLR262C, strain YPT6 (second series), hits give low values 1.01 | locus YLR262C, strain YPT6, hits give low values 1.06 | locus YLR268W, strain sec22, hits give low values 0.972 | locus YLR320W, strain mms22, hits give low values 1.02 | locus YLR330W, strain CHS5, hits give low values 1.02 | locus YLR342W, strain FKS1 (second series), hits give low values 0.997 | locus YLR342W, strain FKS1, hits give low values 1.01 | locus YLR357W, strain rsc2, hits give low values 1.1 | locus YLR370C, strain arc18, hits give low values 1.01 | locus YLR371W, strain rom2, hits give low values 1.04 | locus YLR384C, strain iki3, hits give low values 0.998 | locus YLR418C, strain cdc73, hits give low values 1.05 | locus YML016C, strain PPZ1, hits give low values 1.02 | locus YML032C, strain rad52, hits give low values 0.98 | locus YML120C, strain ndi1, hits give low values 1.02 | locus YML124C, strain tub3, hits give low values 1.03 | locus YMR058W, strain fet3, hits give low values 1.02 | locus YMR078C, strain ctf18, hits give low values 1.02 | locus YMR125W, strain sto1, hits give low values 1.04 | locus YMR129W, hits give low values 1.01 | locus YMR205C, strain PFK2, hits give low values 1.01 | locus YMR223W, strain ubp8, hits give low values 1.01 | locus YMR231W, strain pep5, hits give low values 1.01 | locus YMR307W, strain GAS1, hits give low values 0.979 | locus YNL067W, strain RPL9B, hits give low values 1.03 | locus YNL071W, strain lat1, hits give low values 1 | locus YNL153C, strain GIM3, hits give low values 1.04 | locus YNL183C, strain NPR1, hits give low values 0.944 | locus YNL209W, strain ssb2, hits give low values 1.01 | locus YNL233W, strain BNI4, hits give low values 1.03 | locus YNL248C, strain rpa49, hits give low values 1.02 | locus YNL250W, strain rad50, hits give low values 1.06 | locus YNL271C, strain bni1, hits give low values 1.02 | locus YNL298W, strain CLA4, hits give low values 0.969 | locus YNL307C, strain MCK1, hits give low values 0.97 | locus YNL322C, strain KRE1 (second series), hits give low values 1.01 | locus YNL322C, strain KRE1, hits give low values 1.02 | locus YNR049C, strain mso1, hits give low values 1.01 | locus YNR052C, strain pop2, hits give low values 1.02 | locus YOL012C, strain htz1 1.12 | locus YOL147C, strain pex11, hits give low values 1 | locus YOR001W, strain rrp6, hits give low values 1 | locus YOR061W, strain CKA2, hits give low values 1.02 | locus YOR069W, strain VPS5, hits give low values 1.02 | locus YOR070C, strain gyp1, hits give low values 1 | locus YOR080W, strain dia2, hits give low values 1.01 | locus YOR083W, strain WHI5, hits give low values 0.999 | locus YOR106W, strain vam3, hits give low values 1 | locus YOR136W, strain idh2, hits give low values 1.01 | locus YOR144C, strain elg1, hits give low values 1.04 | locus YOR184W, strain ser1, hits give low values 0.957 | locus YOR231W, strain MKK1, hits give low values 0.993 | locus YOR265W, strain rbl2, hits give low values 1.01 | locus YOR270C, strain vph1, hits give low values 1.04 | locus YOR290C, strain snf2, hits give low values 1.02 | locus YOR316C, strain cot1, hits give low values 1.02 | locus YPL051W, strain arl3, hits give low values 1 | locus YPL078C, strain atp4, hits give low values 1.01 | locus YPL106C, strain sse1, hits give low values 0.996 | locus YPL240C, strain hsp82, hits give low values 0.995 | locus YPL241C, strain CIN2, hits give low values 1.04 | locus YPL256C, strain CLN2, hits give low values 0.963 | locus YPR119W, strain clb2, hits give low values 1.02 | locus YPR141C, strain kar3, hits give low values 1.03 | locus YPR163C, strain tif3, hits give low values 0.992 | locus YPR167C, strain met16, hits give low values 1.02 | strain wtn01, hits give low values 1.01
